Source: PubChem
Hits are enriched below; roughly 1.8% of the tested compounds scored in any of these assays.
PME-1 inh – PME-1 inhibitors via competitive probe labeling, primary screen, biochemical, fluorescence polarization, FP-Rh probe, HTS; recombinant PME-1; inhibition, % at 5.9 µM; AID 2130, 2009; hit rate 0.53% among 320,000;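 active = inhibition above the campaign mean of all compounds plus 3 SD, cut at about 26% in these data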;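 note: competitive labeling of PME-1 active site by serine hydrolase directed probe; inhibitors block probe labeling so polarization falls and inhibition rises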
Target sequence (Q9Y570 whole entry, looked up): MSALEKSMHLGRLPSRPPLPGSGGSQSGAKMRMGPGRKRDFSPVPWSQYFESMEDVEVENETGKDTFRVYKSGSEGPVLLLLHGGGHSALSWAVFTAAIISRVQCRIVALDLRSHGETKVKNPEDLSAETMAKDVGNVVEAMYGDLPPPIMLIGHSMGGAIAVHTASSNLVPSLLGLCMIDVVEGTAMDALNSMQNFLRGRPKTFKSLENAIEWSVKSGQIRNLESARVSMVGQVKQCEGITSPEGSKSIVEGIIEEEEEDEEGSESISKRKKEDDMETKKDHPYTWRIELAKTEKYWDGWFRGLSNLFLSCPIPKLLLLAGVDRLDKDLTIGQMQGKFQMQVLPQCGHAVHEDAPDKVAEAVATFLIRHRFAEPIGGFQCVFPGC
Fam108B counter – mouse Fam108B serine hydrolase inhibitors, primary screen, counter-screen for RBBP9 inhibitor project, biochemical, fluorescence polarization | recombinant Fam108B, FP-Rh probe fluorescence polarization | inhibition, % at 9.51 µM | hit rate 0.33% among 300,000;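 active = inhibition above the screen mean inhibition plus 3 SD, computed separately per campaign, cut at about 18% in these data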;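 note: inhibitors lower polarization as less probe binds the enzyme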
LYPLA1 counter – LYPLA1 inhibitors, primary screen, counter-screen for PME1 inhibitor project, biochemical, fluorescence polarization, FP-Rh probe ABPP; Acyl-protein thioesterase 1 (Homo sapiens), O75608; recombinant LYPLA1; inhibition, % at 5.9 µM; hit rate 0.16% among 320,000;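 active = inhibition above the mean of all tested compounds plus 3 SD, set per campaign, cut at about 14% in these data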;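 note: inhibitors block serine hydrolase probe labeling of LYPLA1 so polarization falls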
LYPLA2 counter – LYPLA2 inhibitors, primary screen, counter-screen for PME1 inhibitor project, biochemical, fluorescence polarization, FP-Rh probe ABPP; Acyl-protein thioesterase 2 (Homo sapiens), O95372; recombinant LYPLA2; inhibition, % at 5.9 µM; hit rate 0.38% among 320,000;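 active = inhibition above the screen-wide mean plus 3 SD, limit set per campaign, cut at about 26% in these data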
Target sequence (O95372 whole entry, looked up): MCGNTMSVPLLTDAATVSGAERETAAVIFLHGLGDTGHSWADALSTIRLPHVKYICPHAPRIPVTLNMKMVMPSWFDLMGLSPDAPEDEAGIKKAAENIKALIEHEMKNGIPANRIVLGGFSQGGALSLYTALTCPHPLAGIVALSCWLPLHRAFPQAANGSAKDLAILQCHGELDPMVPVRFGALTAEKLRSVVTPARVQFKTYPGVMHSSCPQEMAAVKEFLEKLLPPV
GSTO1 counter – inhibitors of recombinant GSTO1, primary screen, counter-screen for RBBP9 inhibitor project, biochemical, fluorescence polarization. inhibition, % at 5.96 µM. AID 1974, 2009. hit rate 1.1% among 300,000. Glutathione S-transferase omega-1 (Homo sapiens), P78417. activity-based probe fluorescence polarization;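 active = inhibition above the campaign mean inhibition plus 3 SD, cut at about 35% in these data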
PAD4 FP inh – human PAD4 inhibitors, primary screen, biochemical, fluorescence polarization, 1536-well format. recombinant PAD4, RCA probe fluorescence polarization. inhibition, % at 6.36 µM. hit rate 0.41% among 330,000. AID 485272, 2010;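 active = percent inhibition above a cutoff equal to the mean of all tested compounds plus 3 SD, cut at about 15% in these data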
GSTO1 inh conf – GSTO1 inhibitor hit confirmation, counter-screen for RBBP9 inhibitor project, biochemical, fluorescence polarization, triplicate. shares compounds with GSTO1 counter. recombinant GSTO1, probe fluorescence polarization. inhibition, % at 5.96 µM. hit rate 54% among 2,400. AID 2176, 2009;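 active = inhibition above the primary screen's cutoff, its mean inhibition plus 3 SD, cut at about 35% in these data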;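 note: loss of polarization as inhibitors block binding of rhodamine sulfonate ester activity probe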
GSTO1 recomb ABPP – inhibitors of purified human GSTO1, late-stage follow-up, biochemical, gel ABPP, SE-Rh probe, percent inhibition | recombinant GSTO1, gel ABPP SE-Rh probe fluorescence | hit rate 30% among 130 | inhibition, % at 1 µM | shares compounds with GSTO1 counter;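 active = inhibition of the enzyme GSTO1 above about 75%, limit read from the data; inactive = inhibition below that limit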
Numbers stand for hits; - = inactive; . = no result shown.

SMILES	PME-1 inh	Fam108B counter	LYPLA1 counter	LYPLA2 counter	GSTO1 counter	PAD4 FP inh	GSTO1 inh conf	others
O=C(c1ccccc1OCc1ccccc1Br)N1CCN(c2ncccn2)CC1	-	-	-	-	-	-	.
Cc1ccc(NC(=O)CC2S/C(=N/N=C3/NC(=O)CS3)NC2=O)cc1 (stereo unspecified)	-	-	-	-	-	-	.
CCOc1cc(CNc2ccc(N3CCCC3)cc2)cc(Cl)c1OC	-	-	-	-	70	-	70
CC1(O)C(=O)C=C2C=C(c3ccsc3)OC=C2C1=O (stereo unspecified)	-	-	-	-	46	-	-
CC1(c2ccc3ccccc3c2)NC(=O)N(CC(=O)Nc2cccc(S(=O)(=O)N3CCOCC3)c2)C1=O (stereo unspecified)	-	-	-	-	-	-	.
CCOC(=O)c1ccc(N2C(=O)c3n[nH]c(C)c3C2c2ccc(OC)cc2)cc1 (stereo unspecified)	-	-	-	-	-	-	.
CC1=C(C#N)C(=O)N(C2CCS(=O)(=O)C2)C(=O)/C1=C\c1ccco1 (stereo unspecified)	-	65	-	-	87	-	73
O=Nc1c(O)c2ccccc2c2ccccc12	35	-	-	-	78	-	81
O=C(NCc1cccs1)C1CCC(CNS(=O)(=O)c2cccc3nsnc23)CC1 (stereo unspecified)	-	-	-	-	-	-	.
Cc1ccc(CN=Cc2[nH]c3ccc(Br)c(Cl)c3c2O)cc1	-	-	-	-	52	-	-
O=c1cc(C(Cl)(Cl)Cl)oc2c1ccc1ccccc12	-	-	-	-	47	-	80
Cc1ccc(NC(=O)CSc2nc(=O)n(CCCN3CCOCC3)c3c2CCCC3)cc1	-	-	-	-	-	-	.
Cc1ccc(S(=O)(=O)N(C(=O)c2ccncc2)c2ccc(OC(=O)c3ccncc3)c3ccccc23)cc1	-	-	-	-	43	-	-
CC(C)NC(=O)CN1CCN(C(=O)CCl)CC1	-	-	-	-	38	-	58	GSTO1 recomb ABPP=-
O=C(Nc1ccccc1)c1cn(CCBr)cn1	-	-	-	-	62	-	73
O=[N+]([O-])c1ccc(Sc2cccc3cccnc23)c([N+](=O)[O-])c1	-	-	-	-	-	-	.
N#CC1=C(N)Oc2n[nH]c(-c3cccnc3)c2C1c1ccc([N+](=O)[O-])o1 (stereo unspecified)	-	-	-	-	42	-	-
CCS(=O)(=O)NCC(c1cccnc1)N1CCN(c2ccc(F)cc2)CC1 (stereo unspecified)	-	-	-	-	-	-	.
C/C(=N\NS(=O)(=O)c1ccc(Cl)c([N+](=O)[O-])c1)c1ccc(C)o1	-	-	-	-	49	-	-
COCCN=c1scc(-c2ccco2)n1/N=C/c1ccc(O)c(O)c1O	-	-	-	-	69	-	-
CN(c1ccccc1)S(=O)(=O)c1ccc(NC(=O)c2ccccc2)cc1	-	-	-	-	-	-	.
COc1ccc(C2CC(c3cccs3)=NN2S(C)(=O)=O)cc1 (stereo unspecified)	-	-	-	-	-	-	.
CCC(C)C1=CC(=Nc2c(C)n(C)n(-c3ccccc3)c2=O)C=C(C(C)CC)C1=O (stereo unspecified)	-	-	-	-	-	-	.
O=[N+]([O-])c1cc([N+](=O)[O-])c2cc3ccccc3nc2c1	-	-	-	-	39	-	-
CNC(=S)NCCC(c1ccccc1)c1ccccc1	-	-	-	-	-	-	.
SMILES	PME-1 inh	Fam108B counter	LYPLA1 counter	LYPLA2 counter	GSTO1 counter	PAD4 FP inh	GSTO1 inh conf	others
Cc1ccc(-n2ncc3c(NNC(=O)c4ccco4)ncnc32)cc1Cl	-	-	-	-	-	-	.
NC(=O)CCn1c(C(=O)c2ccc(Cl)cc2)c2ccccc2[n+]1[O-]	-	-	-	-	50	-	-
COc1cc(CNc2ccc(N3CCCC3)cc2)cc(Cl)c1OC	-	-	-	-	59	-	57
O=C1CC(c2ccc(O)c(O)c2)Oc2cc(O)cc(O)c21 (stereo unspecified)	-	-	-	-	43	-	-
CC(=O)Oc1ccc(N(C(C)=O)S(=O)(=O)c2cccs2)c2ccccc12	-	-	-	-	52	-	-
Cc1ccc(S(=O)(=O)c2c(N)n(CCCO)c3nc4ccccc4nc23)cc1	-	-	-	-	60	-	-
N#CC(=C=[N-])c1nc2ccccc2nc1-[n+]1cccc(NC(=O)c2ccccc2)c1	-	-	-	-	59	-	-
CCC(=O)OC1(C)C(=O)C=C2C=C(c3ccsc3)OC=C2C1=O (stereo unspecified)	-	-	-	-	40	-	-
Cc1nc(C(=O)NCc2ccccc2)sc1C1(C)CC(c2cccc([N+](=O)[O-])c2)=NO1 (stereo unspecified)	-	-	-	-	-	-	.
N#C/C(=C\c1coc2ccccc2c1=O)C(N)=S	-	-	-	-	-	-	.
C[C@]12C=CC(=O)C=C1CC[C@@H]1C2=CC[C@]2(C)[C@@H](C(=O)CN3CCN(c4cc(N5CCCC5)nc(N5CCCC5)n4)CC3)CC[C@@H]12	-	-	-	-	51	-	45
CCOC(=O)C/C(N)=N/NC(=O)c1ccc(Cl)cc1Cl	-	-	-	-	62	-	-
COc1ccc2oc(C(=O)NCc3cc(OC)c(OC)cc3OC)c(C)c2c1	-	-	-	-	-	-	.
CCCCC1OC2(C)OC(=N)C1(C#N)C(C#N)(C#N)C2c1ccccc1 (stereo unspecified)	-	-	-	-	-	-	.
Cc1cc(O)c(N)c(C)c1Cl	-	-	-	-	46	-	-
O=C1CCCC2=C1C(c1ccc(O)c(O)c1)Nc1ccc3ccccc3c12 (stereo unspecified)	-	-	-	-	67	-	-
CN(C(=O)c1ccccc1C(=O)OCC(=O)c1ccc(Br)cc1)c1ccccc1	-	-	-	-	-	-	.
Cc1ccc2c3c(cccc13)-c1ccccc1C2=O	-	-	-	-	-	-	.
CCOC(=O)C1CCN(C(=O)Cn2c(=O)oc3cc(S(=O)(=O)N4CCCC4)ccc32)CC1	-	-	-	-	-	-	.
O=c1cc(N2CCCCC2)c(-c2ccccc2)nn1Cc1ccc(Cl)cc1	-	-	-	-	-	-	.
Cc1[nH][nH]c(=O)c1N=Nc1ccc(S(N)(=O)=O)cc1	-	-	-	-	-	-	.
COc1cc(C2C(C#N)=C(N)Oc3c2c(-c2ccccc2)nn3-c2ccccc2)cc(OC)c1OC (stereo unspecified)	-	-	-	-	52	-	-
CCOc1ccc(C(c2c(C)[nH][nH]c2=O)c2c(C)[nH][nH]c2=O)cc1OC	-	-	-	-	42	-	-
